Common to all, as to experiment: DAPPL (digital affinity profiling via proximity ligation, sequencing); 10 mM Tris-HCl pH 7.5, 50 mM NaCl, 1 mM DTT, 4% glycerol, room temperature, 30 min; GST-TFs on glutathione beads, 16-mer random dsDNA library, 0.1% formaldehyde crosslink after washing; high values mean tight binding
The target in assay [1] is T1, FLI1 (Homo sapiens, UniProt Q01543 1-452).
T1 sequence: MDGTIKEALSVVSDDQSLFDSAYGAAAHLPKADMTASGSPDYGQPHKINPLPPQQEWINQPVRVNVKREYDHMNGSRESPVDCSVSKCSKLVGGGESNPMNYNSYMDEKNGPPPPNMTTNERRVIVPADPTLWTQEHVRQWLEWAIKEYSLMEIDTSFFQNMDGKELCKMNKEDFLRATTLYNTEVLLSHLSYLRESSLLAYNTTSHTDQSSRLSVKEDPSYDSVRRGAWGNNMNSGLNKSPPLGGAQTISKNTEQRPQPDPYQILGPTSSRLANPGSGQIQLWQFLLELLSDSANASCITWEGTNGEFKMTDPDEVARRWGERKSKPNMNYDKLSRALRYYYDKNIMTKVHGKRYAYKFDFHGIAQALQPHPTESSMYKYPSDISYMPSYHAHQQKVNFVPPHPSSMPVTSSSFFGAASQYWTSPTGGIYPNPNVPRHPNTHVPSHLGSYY
The conditions noted are these: protein: recombinant; tags: N-terminal GST; dsDNA, one strand shown. The method in brief:
(§1)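 Each value of binding signal is a hexamer's read frequency for a factor divided by the same hexamer's frequency in the tag-only sample. Barcoded, bead-captured GST fusions of human transcription factors made in yeast were pooled with that sample and incubated with 200 nmole of a random double-stranded 16-mer DNA library in Tris/NaCl/DTT/glycerol buffer at room temperature for 30 min. Washing, 0.1% formaldehyde crosslinking, proximity ligation, PCR and Illumina NextSeq500 sequencing followed.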

The target of assay [2] is T2, ELK1 (Homo sapiens, UniProt P19419 1-428).
T2 sequence: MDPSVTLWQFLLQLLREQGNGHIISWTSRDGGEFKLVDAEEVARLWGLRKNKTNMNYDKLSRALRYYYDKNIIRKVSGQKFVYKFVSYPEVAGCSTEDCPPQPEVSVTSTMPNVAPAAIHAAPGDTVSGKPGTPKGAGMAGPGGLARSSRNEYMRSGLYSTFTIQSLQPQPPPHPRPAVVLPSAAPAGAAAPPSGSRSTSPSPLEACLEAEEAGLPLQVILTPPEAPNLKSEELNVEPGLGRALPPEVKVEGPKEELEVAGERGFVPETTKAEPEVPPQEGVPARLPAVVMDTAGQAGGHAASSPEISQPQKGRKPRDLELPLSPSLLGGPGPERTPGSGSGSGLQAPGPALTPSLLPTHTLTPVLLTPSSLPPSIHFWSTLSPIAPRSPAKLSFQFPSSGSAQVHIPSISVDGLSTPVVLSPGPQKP
As to conditions: protein: recombinant; tags: N-terminal GST; dsDNA, one strand shown. The gist of the method:
as §1

The target of assay [3] is T3, GABPA (Homo sapiens, UniProt Q06546 1-454).
T3 sequence: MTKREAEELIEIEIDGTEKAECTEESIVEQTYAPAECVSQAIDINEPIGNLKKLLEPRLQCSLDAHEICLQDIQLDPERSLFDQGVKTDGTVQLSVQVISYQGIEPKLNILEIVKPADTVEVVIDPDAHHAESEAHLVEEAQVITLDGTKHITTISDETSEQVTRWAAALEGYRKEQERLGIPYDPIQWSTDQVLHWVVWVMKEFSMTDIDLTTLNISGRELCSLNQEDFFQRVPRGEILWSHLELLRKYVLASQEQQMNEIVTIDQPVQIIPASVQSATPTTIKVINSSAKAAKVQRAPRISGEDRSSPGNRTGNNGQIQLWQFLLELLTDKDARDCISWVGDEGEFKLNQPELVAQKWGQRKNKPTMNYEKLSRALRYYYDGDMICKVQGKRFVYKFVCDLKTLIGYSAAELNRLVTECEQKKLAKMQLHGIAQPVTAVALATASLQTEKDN
The conditions noted are these: protein: recombinant; tags: N-terminal GST; dsDNA, one strand shown. The method in brief: as §1

In assay [4] the target is T4, ERG (Homo sapiens, UniProt P11308 1-479).
T4 sequence: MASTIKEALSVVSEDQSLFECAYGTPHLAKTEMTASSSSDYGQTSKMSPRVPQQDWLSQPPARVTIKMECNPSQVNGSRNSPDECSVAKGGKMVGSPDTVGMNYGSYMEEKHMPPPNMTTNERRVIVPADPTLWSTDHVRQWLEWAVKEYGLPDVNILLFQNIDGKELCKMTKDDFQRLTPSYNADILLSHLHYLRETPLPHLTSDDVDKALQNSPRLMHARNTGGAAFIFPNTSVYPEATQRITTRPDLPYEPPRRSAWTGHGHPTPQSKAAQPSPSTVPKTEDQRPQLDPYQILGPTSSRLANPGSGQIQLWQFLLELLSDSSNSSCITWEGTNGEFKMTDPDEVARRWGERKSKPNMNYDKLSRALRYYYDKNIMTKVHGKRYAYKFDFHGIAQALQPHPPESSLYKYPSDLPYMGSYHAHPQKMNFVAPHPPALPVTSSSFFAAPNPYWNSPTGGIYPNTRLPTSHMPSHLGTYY
As to conditions: protein: recombinant; tags: N-terminal GST; dsDNA, one strand shown. The gist of the method: as §1

The target in assay [5] is ELF1 (Homo sapiens, UniProt P32519 1-619). The conditions noted are these: protein: recombinant; tags: N-terminal GST; dsDNA, one strand shown. The method in brief: as §1
Sequence of ELF1 (P32519 whole entry): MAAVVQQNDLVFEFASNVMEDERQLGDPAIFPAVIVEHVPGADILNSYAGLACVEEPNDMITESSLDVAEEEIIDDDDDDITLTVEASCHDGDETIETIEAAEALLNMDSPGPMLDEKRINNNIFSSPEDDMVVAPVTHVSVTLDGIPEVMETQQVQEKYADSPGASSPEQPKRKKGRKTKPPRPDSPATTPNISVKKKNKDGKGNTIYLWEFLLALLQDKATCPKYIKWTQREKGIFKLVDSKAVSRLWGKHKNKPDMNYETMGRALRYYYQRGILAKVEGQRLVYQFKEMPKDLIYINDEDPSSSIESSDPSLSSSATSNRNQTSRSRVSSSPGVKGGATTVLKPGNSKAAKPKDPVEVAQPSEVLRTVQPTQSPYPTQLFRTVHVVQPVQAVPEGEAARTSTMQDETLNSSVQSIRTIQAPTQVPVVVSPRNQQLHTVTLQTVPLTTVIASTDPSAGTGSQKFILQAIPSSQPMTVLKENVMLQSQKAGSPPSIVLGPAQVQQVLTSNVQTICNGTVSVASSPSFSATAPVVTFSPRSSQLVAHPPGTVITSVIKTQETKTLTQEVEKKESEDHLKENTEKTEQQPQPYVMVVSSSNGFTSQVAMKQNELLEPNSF
For assay [6], the target named is T5, EHF (Homo sapiens, UniProt Q9NZC4 1-300).
T5 sequence: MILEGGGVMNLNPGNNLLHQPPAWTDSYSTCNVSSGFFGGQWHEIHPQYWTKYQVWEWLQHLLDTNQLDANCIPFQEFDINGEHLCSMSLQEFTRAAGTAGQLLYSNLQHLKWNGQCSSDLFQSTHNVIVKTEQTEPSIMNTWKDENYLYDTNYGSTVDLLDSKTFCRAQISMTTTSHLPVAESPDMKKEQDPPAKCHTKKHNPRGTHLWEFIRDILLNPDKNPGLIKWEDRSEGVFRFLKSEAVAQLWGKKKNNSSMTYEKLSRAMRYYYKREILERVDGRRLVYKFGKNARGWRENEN
As to conditions: protein: recombinant; tags: N-terminal GST; dsDNA, one strand shown. The gist of the method:
as §1

Assay [7] addresses SPI1 (Homo sapiens, UniProt P17947 1-270). The conditions noted are these: protein: recombinant; tags: N-terminal GST; dsDNA, one strand shown. The method in brief: as §1
Assay [8] addresses SPIB (Homo sapiens, UniProt Q01892 1-262). As to conditions: protein: recombinant; tags: N-terminal GST; dsDNA, one strand shown. The gist of the method:
as §1

For assay [9], the target named is T6, ELK3 (Homo sapiens, UniProt P41970 1-407).
T6 sequence: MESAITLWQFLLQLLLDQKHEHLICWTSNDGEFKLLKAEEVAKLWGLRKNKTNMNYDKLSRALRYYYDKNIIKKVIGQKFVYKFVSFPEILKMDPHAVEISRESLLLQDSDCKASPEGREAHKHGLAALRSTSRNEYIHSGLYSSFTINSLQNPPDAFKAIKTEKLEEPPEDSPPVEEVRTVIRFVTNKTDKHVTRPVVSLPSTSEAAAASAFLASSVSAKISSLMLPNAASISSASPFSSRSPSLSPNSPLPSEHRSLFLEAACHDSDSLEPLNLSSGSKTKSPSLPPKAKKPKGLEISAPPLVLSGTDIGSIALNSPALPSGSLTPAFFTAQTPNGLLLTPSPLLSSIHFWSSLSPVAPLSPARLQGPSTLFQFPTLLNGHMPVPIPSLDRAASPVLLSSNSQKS
The conditions noted are these: protein: recombinant; tags: N-terminal GST; dsDNA, one strand shown. The method in brief:
as §1

Assay [10] deals with T7, FEV (Homo sapiens, UniProt Q99581 1-238).
T7 sequence: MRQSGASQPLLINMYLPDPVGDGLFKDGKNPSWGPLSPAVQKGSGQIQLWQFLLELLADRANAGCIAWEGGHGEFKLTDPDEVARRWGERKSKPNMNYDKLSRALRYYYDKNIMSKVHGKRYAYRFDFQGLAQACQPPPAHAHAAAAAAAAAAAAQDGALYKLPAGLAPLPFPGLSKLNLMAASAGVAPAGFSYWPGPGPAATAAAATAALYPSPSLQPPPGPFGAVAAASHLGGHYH
As to conditions: protein: recombinant; tags: N-terminal GST; dsDNA, one strand shown. The gist of the method:
as §1

Assay [11] has as its target ETV5 (Homo sapiens, UniProt P41161 1-510). As to conditions: protein: recombinant; tags: N-terminal GST; dsDNA, one strand shown. The method in brief:
as §1

In assay [12] the target is HSF1 (Homo sapiens, UniProt Q00613 1-529). The conditions noted are these: protein: recombinant; tags: N-terminal GST; chain copies: 3; dsDNA, one strand shown. The gist of the method: as §1
Sequence of HSF1 (Q00613 whole entry): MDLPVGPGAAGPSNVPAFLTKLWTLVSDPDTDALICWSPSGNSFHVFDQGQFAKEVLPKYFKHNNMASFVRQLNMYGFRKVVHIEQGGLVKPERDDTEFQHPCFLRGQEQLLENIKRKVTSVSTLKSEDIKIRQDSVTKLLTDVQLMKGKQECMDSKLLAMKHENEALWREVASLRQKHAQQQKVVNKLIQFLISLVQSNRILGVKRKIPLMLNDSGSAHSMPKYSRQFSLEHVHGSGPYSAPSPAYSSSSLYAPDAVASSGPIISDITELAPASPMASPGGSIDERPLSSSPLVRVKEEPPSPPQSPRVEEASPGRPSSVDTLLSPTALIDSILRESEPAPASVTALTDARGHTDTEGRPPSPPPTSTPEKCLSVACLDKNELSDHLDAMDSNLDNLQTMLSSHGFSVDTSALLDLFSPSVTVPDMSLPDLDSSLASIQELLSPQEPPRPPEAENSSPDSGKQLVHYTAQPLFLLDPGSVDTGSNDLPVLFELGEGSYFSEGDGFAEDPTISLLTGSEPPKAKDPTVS
The target in assay [13] is ELF4 (Homo sapiens, UniProt Q99607 1-663). As to conditions: protein: recombinant; tags: N-terminal GST; dsDNA, one strand shown. The method in brief:
as §1

The target in assay [14] is T8, ELK4 (Homo sapiens, UniProt P28324-2 1-405).
T8 sequence: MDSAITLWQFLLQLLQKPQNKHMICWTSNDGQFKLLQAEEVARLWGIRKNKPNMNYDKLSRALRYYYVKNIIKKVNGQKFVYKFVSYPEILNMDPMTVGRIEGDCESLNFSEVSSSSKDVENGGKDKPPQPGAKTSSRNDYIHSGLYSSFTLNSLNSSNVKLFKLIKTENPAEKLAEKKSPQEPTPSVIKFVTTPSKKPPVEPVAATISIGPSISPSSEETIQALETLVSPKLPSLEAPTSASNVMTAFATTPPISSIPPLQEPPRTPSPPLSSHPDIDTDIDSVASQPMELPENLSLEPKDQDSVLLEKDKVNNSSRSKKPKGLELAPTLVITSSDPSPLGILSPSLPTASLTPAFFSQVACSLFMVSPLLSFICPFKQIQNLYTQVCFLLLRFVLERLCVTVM
As to conditions: protein: recombinant; tags: N-terminal GST; dsDNA, one strand shown. The method in brief: as §1

The target in assay [15] is T9, ETV2 (Homo sapiens, UniProt O00321 1-342).
T9 sequence: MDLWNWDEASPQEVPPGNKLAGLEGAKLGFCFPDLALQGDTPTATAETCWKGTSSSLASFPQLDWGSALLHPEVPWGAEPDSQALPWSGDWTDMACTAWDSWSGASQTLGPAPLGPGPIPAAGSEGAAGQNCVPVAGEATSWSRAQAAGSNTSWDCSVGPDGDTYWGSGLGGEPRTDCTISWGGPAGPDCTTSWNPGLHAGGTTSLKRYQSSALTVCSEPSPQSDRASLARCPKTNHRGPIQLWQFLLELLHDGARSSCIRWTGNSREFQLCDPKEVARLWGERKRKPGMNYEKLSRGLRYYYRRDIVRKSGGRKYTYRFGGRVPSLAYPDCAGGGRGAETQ
The conditions noted are these: protein: recombinant; tags: N-terminal GST; dsDNA, one strand shown. The method in brief:
as §1

In assay [16] the target is T10, ELF3 (Homo sapiens, UniProt P78545 1-371).
T10 sequence: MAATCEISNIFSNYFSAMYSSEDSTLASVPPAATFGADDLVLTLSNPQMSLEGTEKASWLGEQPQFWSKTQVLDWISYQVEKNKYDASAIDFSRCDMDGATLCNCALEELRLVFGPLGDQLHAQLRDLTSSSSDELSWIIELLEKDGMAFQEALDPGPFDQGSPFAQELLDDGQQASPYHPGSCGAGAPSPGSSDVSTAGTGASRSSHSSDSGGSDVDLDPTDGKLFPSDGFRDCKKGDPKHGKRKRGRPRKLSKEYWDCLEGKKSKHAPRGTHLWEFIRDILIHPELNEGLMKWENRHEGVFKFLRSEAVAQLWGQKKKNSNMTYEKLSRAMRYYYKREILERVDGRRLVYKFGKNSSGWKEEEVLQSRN
The conditions noted are these: protein: recombinant; tags: N-terminal GST; dsDNA, one strand shown. The gist of the method:
as §1

The target in assay [17] is CRX (Homo sapiens, UniProt O43186 1-299). The conditions noted are these: protein: recombinant; tags: N-terminal GST; dsDNA, one strand shown. The gist of the method:
as §1

Assay [18] has as its target ETV1 (Homo sapiens, UniProt P50549 1-477). As to conditions: protein: recombinant; tags: N-terminal GST; dsDNA, one strand shown. The gist of the method: as §1

Sequence of ELF4 (Q99607 whole entry): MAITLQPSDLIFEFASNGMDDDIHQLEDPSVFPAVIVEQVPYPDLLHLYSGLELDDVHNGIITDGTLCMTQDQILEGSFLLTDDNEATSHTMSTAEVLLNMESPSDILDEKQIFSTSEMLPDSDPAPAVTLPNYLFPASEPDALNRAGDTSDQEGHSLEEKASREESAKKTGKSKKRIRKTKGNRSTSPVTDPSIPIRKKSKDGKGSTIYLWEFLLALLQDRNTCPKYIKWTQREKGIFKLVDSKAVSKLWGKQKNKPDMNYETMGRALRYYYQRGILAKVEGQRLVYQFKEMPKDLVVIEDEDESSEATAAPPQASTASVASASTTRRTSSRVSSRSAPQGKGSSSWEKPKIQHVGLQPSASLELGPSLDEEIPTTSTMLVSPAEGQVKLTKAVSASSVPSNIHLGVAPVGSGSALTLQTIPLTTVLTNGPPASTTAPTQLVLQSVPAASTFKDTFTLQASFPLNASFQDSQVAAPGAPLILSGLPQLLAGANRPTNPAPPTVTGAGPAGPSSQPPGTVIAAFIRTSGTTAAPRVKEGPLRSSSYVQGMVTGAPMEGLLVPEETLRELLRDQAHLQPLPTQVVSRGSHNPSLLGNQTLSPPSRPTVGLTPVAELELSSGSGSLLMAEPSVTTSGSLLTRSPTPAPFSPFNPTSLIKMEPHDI
Sequence of CRX (O43186 whole entry): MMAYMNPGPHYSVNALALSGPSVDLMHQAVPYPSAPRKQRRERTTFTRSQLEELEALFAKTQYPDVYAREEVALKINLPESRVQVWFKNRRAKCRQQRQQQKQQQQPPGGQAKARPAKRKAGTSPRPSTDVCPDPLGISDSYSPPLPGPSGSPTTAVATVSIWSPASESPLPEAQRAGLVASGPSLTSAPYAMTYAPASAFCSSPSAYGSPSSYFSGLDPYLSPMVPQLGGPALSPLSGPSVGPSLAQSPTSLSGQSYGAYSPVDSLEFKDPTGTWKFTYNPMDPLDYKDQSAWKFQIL
Sequence of ETV1 (P50549 whole entry): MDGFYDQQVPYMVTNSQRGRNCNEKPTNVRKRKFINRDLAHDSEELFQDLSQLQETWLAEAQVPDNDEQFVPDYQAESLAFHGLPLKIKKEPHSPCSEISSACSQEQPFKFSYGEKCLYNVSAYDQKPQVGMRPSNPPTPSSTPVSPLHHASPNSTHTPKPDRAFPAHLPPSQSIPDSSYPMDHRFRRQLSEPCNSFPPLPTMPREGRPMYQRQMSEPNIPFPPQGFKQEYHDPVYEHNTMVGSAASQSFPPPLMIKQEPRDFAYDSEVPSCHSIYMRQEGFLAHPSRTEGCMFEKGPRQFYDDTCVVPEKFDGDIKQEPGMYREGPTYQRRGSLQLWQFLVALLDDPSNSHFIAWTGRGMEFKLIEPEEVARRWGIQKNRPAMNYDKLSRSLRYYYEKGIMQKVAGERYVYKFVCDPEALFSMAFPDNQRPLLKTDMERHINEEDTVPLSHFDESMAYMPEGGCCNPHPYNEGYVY
Sequence of ETV5 (P41161 whole entry): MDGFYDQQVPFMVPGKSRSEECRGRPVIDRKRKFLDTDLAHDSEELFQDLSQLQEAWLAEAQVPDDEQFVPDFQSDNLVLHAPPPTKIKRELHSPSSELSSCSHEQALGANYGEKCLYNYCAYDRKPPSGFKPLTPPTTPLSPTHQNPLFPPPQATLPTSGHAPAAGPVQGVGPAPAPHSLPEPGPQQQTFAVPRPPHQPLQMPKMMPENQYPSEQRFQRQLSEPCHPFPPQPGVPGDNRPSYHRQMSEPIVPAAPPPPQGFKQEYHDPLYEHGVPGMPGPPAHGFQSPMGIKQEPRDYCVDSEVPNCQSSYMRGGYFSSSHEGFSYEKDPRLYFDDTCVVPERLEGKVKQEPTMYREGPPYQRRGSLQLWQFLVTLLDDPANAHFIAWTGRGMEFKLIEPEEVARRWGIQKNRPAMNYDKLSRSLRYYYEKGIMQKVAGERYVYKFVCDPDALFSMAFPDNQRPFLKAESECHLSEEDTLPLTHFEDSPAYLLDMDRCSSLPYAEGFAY
Sequence of SPIB (Q01892 whole entry): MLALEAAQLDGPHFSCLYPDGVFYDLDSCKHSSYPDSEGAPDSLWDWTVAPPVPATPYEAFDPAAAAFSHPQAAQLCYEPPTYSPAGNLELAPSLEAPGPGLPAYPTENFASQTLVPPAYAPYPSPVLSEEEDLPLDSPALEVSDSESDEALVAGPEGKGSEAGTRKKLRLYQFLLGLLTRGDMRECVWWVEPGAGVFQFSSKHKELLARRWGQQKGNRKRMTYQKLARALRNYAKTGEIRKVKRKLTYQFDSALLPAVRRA

With AGCTGC, the binding signal in assay [1] is 1.16 fold enrichment (6-mer frequency, TF over GST control); in assay [2] it was 1.16 fold enrichment (6-mer frequency, TF over GST control); in assay [3], 1.17 fold enrichment (6-mer frequency, TF over GST control); in assay [4], 1.1 fold enrichment (6-mer frequency, TF over GST control); in [5], 1.18 fold enrichment (6-mer frequency, TF over GST control); in assay [6] it was 1.18 fold enrichment (6-mer frequency, TF over GST control). In addition, the binding signal in assay [7] is 1.11 fold enrichment (6-mer frequency, TF over GST control); in [8] it was 1.24 fold enrichment (6-mer frequency, TF over GST control); in assay [9] it was 1.01 fold enrichment (6-mer frequency, TF over GST control); in [10], 1.15 fold enrichment (6-mer frequency, TF over GST control); in [11] it was 1.06 fold enrichment (6-mer frequency, TF over GST control); in assay [12] it was 1.04 fold enrichment (6-mer frequency, TF over GST control). Moreover, the binding signal in [13] is 1.16 fold enrichment (6-mer frequency, TF over GST control); in assay [14] it was 1.11 fold enrichment (6-mer frequency, TF over GST control); in assay [15], 1.22 fold enrichment (6-mer frequency, TF over GST control); in [16], 1.08 fold enrichment (6-mer frequency, TF over GST control); in [17], 1.13 fold enrichment (6-mer frequency, TF over GST control); in assay [18], 1.18 fold enrichment (6-mer frequency, TF over GST control).
